Here are results for eleven compounds from PubChem BioAssay (NCATS).

In experiment [1] the target is Voltage-gated inwardly rectifying potassium channel KCNH2 (Homo sapiens) (UniProt Q12809). Briefly: qHTS Assay for Small Molecule Inhibitors of the Human hERG Channel Activity (AID 588834).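 Also: lower thallium flux fluorescence means stronger hERG block; nearly all actives have a fitted effect of over 50% in size.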 Also: potency is read from the fitted curve at half-maximal effect. In short, it runs like this: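 Measured: FluxOR fluorescence after thallium stimulation in U2OS cells transduced with hERG by baculovirus. Compounds pre-incubated around 10 min; medium Opti-MEM with 2% FCS. AC50 from Hill equation.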
Chain of Voltage-gated inwardly rectifying potassium channel KCNH2 (Homo sapiens) (Q12809 whole entry, looked up): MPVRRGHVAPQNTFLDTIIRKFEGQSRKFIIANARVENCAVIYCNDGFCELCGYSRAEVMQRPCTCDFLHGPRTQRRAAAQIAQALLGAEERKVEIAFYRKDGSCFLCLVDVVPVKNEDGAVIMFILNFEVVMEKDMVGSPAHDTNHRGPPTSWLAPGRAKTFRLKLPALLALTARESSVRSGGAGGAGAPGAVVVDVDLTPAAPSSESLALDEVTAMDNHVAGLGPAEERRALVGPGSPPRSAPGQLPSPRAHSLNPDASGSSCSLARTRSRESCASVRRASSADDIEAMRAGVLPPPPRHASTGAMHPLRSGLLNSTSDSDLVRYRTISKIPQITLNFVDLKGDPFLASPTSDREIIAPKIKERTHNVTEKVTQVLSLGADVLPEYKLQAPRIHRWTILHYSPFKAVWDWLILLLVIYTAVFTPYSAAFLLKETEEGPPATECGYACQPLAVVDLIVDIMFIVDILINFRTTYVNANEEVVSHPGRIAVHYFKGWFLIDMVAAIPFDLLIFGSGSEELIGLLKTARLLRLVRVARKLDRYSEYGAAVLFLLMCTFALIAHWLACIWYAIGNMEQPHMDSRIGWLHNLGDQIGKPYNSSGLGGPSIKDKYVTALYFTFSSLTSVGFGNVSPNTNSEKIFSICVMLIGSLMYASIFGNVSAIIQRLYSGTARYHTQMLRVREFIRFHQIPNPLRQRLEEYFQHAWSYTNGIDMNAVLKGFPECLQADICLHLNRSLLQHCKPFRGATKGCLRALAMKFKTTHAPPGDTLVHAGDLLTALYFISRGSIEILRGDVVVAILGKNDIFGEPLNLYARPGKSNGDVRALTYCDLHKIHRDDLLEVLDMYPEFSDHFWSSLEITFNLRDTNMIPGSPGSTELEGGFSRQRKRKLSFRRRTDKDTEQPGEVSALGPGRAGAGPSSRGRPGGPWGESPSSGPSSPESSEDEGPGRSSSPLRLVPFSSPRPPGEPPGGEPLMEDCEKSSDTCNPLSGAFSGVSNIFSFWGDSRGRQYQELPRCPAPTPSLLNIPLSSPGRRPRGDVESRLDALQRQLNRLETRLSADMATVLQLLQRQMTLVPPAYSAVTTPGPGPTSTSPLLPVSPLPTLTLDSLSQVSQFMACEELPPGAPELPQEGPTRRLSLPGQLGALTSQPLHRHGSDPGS

The nature of experiment [2]: S16 Schwann cell PMP22 intronic element firefly luciferase assay (AID 624032). Also: nearly all actives have a fitted effect of over 30% in size. Also: potency is read from the fitted curve at half-maximal effect. In short, it runs like this: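 Rat S16 Schwann cells stably carrying a PMP22 intronic element-driven Fluc reporter were seeded overnight, then exposed to compounds for 24 h at 37 °C. Luminescence was normalized to PTC124 (positive control) and DMSO (0% activity).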
In experiment [3] the target is Luciferin 4-monooxygenase (Photinus pyralis) (UniProt P08659). Briefly: Biochemical firefly luciferase enzyme assay for NPC (AID 624030).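 Also: purified P. pyralis luciferase at 10 nM with luciferin and ATP substrate; series mostly up to about 59 µM; nearly all actives have a fitted effect of over 70% in size.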 In short, it runs like this:
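Counter-screen for direct inhibition of the luciferase enzyme by approved-drug library compounds, run at 10 nM enzyme in 50 mM Tris acetate (final). Luminescence was read within 5 min of enzyme-buffer addition and normalized to PTC124 versus DMSO (0%).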

Experiment [4] can be described thus: S16 Schwann cell viability assay (CellTiter-Glo assay) (AID 624031).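 Also: cellular ATP luminescence as a viability measure; series mostly up to about 58 µM; nearly all actives have a fitted effect of over 70% in size.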 In short, it runs like this:
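This viability control uses native rat S16 Schwann cells grown in DMEM plus 10% FBS. After a 24 h compound treatment at 37 °C, CellTiter-Glo luminescence reports ATP content, scaled against DMSO-treated and cell-free wells.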
(In general: Cellular ATP, detected with luciferase, serves as a proxy for viable cell number.)

Experiment [5] is described as follows: S16 Schwann cell PMP22 intronic element beta-lactamase assay (AID 624044; calls by dose curve; also: nearly all actives have a fitted effect of over 15% in size). In short, it runs like this: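 Rat S16 Schwann cells with beta-Lac driven by a PMP22 intronic element, compound-treated 24 h at 37 °C. LiveBLAzer FRET B/G read: 460 nm normalized to potassium clavulanate vs DMSO; 535 nm FRET as viability; concentration-effect curves classified.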

Records with an inconclusive call do not appear. Calls of active or inactive are those of the source. Unless noted, calls follow the shape of the dose curve; as a rule, active = well fitted curve in the direction sought with a large enough effect; inconclusive = small, poorly fitted or top-dose-only effect, or another doubt; inactive = no such curve, though single readings can be large; an effect the other way counts as inactive or inconclusive.

Chain of Luciferin 4-monooxygenase (Photinus pyralis) (P08659 whole entry, looked up): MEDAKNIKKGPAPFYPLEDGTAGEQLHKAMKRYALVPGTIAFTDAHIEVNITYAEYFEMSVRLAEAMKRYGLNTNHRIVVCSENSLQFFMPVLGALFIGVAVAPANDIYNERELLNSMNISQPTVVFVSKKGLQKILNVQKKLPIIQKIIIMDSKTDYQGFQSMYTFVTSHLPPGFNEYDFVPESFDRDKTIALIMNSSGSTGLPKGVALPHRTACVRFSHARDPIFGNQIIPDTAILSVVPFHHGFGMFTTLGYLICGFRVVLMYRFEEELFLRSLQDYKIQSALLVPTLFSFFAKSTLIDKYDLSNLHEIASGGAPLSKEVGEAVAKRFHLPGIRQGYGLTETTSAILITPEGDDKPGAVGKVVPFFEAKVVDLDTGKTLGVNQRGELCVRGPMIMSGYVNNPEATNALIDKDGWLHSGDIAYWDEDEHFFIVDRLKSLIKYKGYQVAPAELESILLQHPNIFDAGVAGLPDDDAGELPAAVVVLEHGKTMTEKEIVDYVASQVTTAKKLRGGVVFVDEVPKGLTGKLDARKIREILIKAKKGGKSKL

With `CCNC(=O)/C=C/c1cccc(Br)c1`, the Potency result in experiment [1] and in experiment [2] was “inactive” throughout.
On to `CNCCc1ccccn1`, for which the Potency entry in experiment [3], in experiment [4] and in experiment [2] was “inactive” in each case.
Consider `Cc1cc(-c2ccccc2)nnc1NCCN1CCOCC1`, for which the Potency result in experiment [4], in experiment [2] and in experiment [5] was “inactive” each time.
For the compound `C[N+]1(C)CCC(=C(c2ccccc2)c2ccccc2)CC1`, the Potency result in experiment [3], in experiment [4] and in experiment [2] was “inactive” each time.
Consider `C[N+]1(CC2COC(c3ccccc3)(C3CCCCC3)O2)CCCCC1` (stereo not given), for which the Potency result in experiment [3], in experiment [4] and in experiment [5] was “inactive” in each case.
Turning to `CN(C)CCC[C@@]1(c2ccc(F)cc2)OCc2cc(C#N)ccc21`, the Potency result in experiment [3], in experiment [4] and in experiment [2] was “inactive” in each case.
With `N/C(=N\N=C\c1ccc(Cl)cc1)N/N=C/c1ccc(Cl)cc1`, in experiment [1], the Potency is 3.55 µM (active). Besides, the Potency entry in experiment [4], in experiment [2] and in experiment [5] was “inactive” throughout.
On to `CN1CCN(C2=Nc3cc(F)ccc3Cc3ccccc32)CC1`, for which the Potency entry in experiment [3], in experiment [4], in experiment [2] and in experiment [5] was “inactive” each time.
As for `CCOC(=O)[C@@](C)(N)Cc1ccc(O)c(O)c1`, in experiment [3], the Potency result was “inactive”.
As for `CCOC(=O)c1c(N)sc2c1CCN(Cc1ccccc1)C2`, the Potency entry in experiment [3] and in experiment [4] was “inactive” each time. Moreover, the Potency in experiment [2] is 36.1 µM (active).
With `CCCCCCCCCCCCOCCOCCOCCOCCOCCOCCOCCOCCOCCO`, in experiment [3], the Potency result was “inactive”.
